ADAM10 inh: inhibitors of human ADAM10; O14672; recombinant ADAM10, EDANS/DABCYL FRET peptide cleavage, 3 h; inhibition, % at 7 µM; 0.62% of 370,000 active;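 active = inhibition above a per-campaign cutoff equal to the mean of compounds falling between control-based bounds plus 3 SD, cut at about 20% in these data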;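 also: 0% = DMSO wells while the 100% control is not disclosed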
Target sequence (O14672 214-748 limits assumed): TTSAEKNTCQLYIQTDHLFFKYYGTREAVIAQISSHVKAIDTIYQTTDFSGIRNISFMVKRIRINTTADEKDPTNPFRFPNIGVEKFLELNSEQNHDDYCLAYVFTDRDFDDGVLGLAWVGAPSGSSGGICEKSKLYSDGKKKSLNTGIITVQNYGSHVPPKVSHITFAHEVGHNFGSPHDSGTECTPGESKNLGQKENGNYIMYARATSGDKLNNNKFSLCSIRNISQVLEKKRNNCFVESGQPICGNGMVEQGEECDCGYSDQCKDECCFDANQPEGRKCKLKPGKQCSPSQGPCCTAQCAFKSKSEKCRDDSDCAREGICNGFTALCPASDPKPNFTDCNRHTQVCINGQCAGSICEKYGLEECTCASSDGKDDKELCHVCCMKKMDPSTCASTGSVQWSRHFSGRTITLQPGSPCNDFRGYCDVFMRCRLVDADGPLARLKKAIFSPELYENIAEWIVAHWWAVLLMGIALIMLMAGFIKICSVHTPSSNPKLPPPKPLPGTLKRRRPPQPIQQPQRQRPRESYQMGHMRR
KLK7 zymogen act: proKLK7 (human) activation, primary screen; purified proKLK7, EDANS-DABCYL substrate fluorescence; 100% is mature enzyme control, 0% vehicle; activation, % at 7 µM; 0.9% of 370,000 active; AID 652039;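 active = activation above the mean of all tested compounds plus 3 SD, computed per campaign excluding outliers beyond control limits, cut at about 13% in these data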
PLC-beta3 inh: PLC-beta3 (human) inhibition, primary screen | 0.18% of 370,000 active | Purified PLC-beta3, fluorogenic substrate, fluorescence | AID 720704 | Q01970 | inhibition, % at 12.2 µM; in the data active = inhibition above about 11%;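 also: 0% = median of compound wells on plate and 100% = full blocker control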
PLCg1 inh: inhibitors of human phospholipase C gamma1. P19174. purified PLC-gamma1, fluorogenic substrate, fluorescence. inhibition, % at 12.2 µM. 0.84% of 370,000 active. AID 720700; in the data active = inhibition above about 9.5%
ADAM17 inh: inhibits human ADAM17; P78536; recombinant ADAM17, EDANS/DABCYL FRET peptide cleavage; inhibition, % at 6.95 µM; 0.83% of 370,000 active; AID 720648;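 active = inhibition above the mean of compounds lying between control limits plus 3 SD, set per campaign, cut at about 8.5% in these data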;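 also: 0% = DMSO-only wells as the low control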
The depositor's hits bear a star; i = inactive; · = no result given. This is a sample that favours compounds with a hit; in the whole collection about 2.9% have one here.

SMILES | ADAM10 inh | KLK7 zymogen act | PLC-beta3 inh | PLCg1 inh | ADAM17 inh
Cc1ccc(NC(=O)CN(C)C(=O)Cn2nnc(-c3ccccc3C)n2)cc1 | 6 | 0 | 4 | -2 | -2
COc1ccc2[nH]c3c(c2c1)CCN[C@]31C(=O)N(Cc2ccccc2)c2ccccc21 | -1 | 0 | 4 | 2 | -4
O=C1NC[C@@H](CCCCN2CCN(CCC3CCCCC3)C(=O)C2=O)N(Cc2ccccc2)C1=O | 3 | 0 | 6 | 14* | 7
CN=C(Nc1ccc(Cl)cc1)c1ccc(C(F)(F)F)cc1 | 13 | -1 | 5 | 15* | 3
CCNC(=O)NC(=O)COC(=O)c1ccccc1SCC(=O)NC(=O)NCC | i | 39* | -243 | -209 | -244
c1csc(-c2nc3c4ccccc4c4ccccc4c3[nH]2)c1 | i | 18* | -197 | -154 | -156
CC(C)CC1NC(=O)c2ccc(Cl)cc2-n2c1nc1ccc(F)cc1c2=O (stereo not drawn) | 3 | 0 | -2 | -3 | -4
Cc1ccccc1NC1=C/C(=N\S(=O)(=O)c2cccs2)c2ccccc2C1=O | -9 | -1 | 4 | 4 | 1
COC(CNC(=O)[C@H](Cc1c[nH]c2ccccc12)NC1(C(=O)NC2CCCCC2)CCCCC1)OC | -7 | · | 1 | 1 | -3
COc1ccc(-c2noc(C3CCCN(C(=O)N[C@@H]4C[C@H]4c4ccccc4)C3)n2)cc1 (stereo partly drawn) | 6 | 0 | 6 | 6 | 0
O=C(c1ccc(F)cc1)n1c(NCc2ccccc2)n[nH]c1=S | 6 | 1 | -3 | 5 | 5
CCN(CC)C(=O)CC[C@H]1CC[C@]2(CCCN(CC3CC3)C2)O1 | 0 | 0 | 0 | 2 | 4
Cc1cc(C)nc(SCCN2CCCCC2)n1 | 7 | 1 | -9 | 13* | 7
CCc1nn(CC(=O)NCCCN(CC)Cc2ccccc2)c(=O)c2cc3sccc3n12 | 1 | 0 | 3 | 11* | 2
Cc1ccc(S(=O)(=O)N2CCN(C(=O)c3cc4c(C)nn(-c5ccccc5C)c4s3)CC2)cc1 | 22* | 0 | 6 | 7 | 9.0*
CC(=O)Nc1ccc(NC2=C/C(=N/S(=O)(=O)c3cccs3)c3ccccc3C2=O)cc1 | 7 | 0 | 7 | 11* | 2
O=C(NCCc1ccc(Cl)cc1Cl)c1cccnc1 | -2 | 0 | -10 | 1 | -6
COc1ccc(CCNC(=O)Cn2nnc(-c3ccccc3F)n2)cc1OC | 2 | 0 | 6 | 9.9* | 4
Cc1ccc2nc(NC(=O)C3CCN(S(=O)(=O)c4cccs4)CC3)sc2c1 | 21* | 0 | 2 | 2 | 6
COC(=O)C[C@H]1CC[C@H]2[C@H](COc3ccc(NS(=O)(=O)c4cccc(OC)c4)cc3C(=O)N2C)O1 | -1 | 0 | 1 | 0 | -1
CCOC(=O)c1cc2c(ccc3ccccc32)oc1=O | i | 0 | i | i | i
C=CCNC(=O)c1ccccc1NC(=O)c1ccc(Cl)c(S(=O)(=O)Nc2ccccc2)c1 | 27* | 0 | -6 | 2 | 7
CCOC(=O)[C@H]1[C@H]2COc3ccccc3[C@@H]2N2C(=O)c3cc(F)c(F)cc3NC(=O)[C@@]12C | 0 | 0 | 5 | 4 | 3
CCOc1ccc(NC(=S)Nc2ccc(F)cc2)cc1 | -2 | 0 | -6 | -2 | -3
Cc1cccc(N2C(=O)CC(Sc3nc(C)c4c(n3)CCCC4)C2=O)c1 (stereo not drawn) | 3 | 0 | 0 | -3 | -2
SMILES | ADAM10 inh | KLK7 zymogen act | PLC-beta3 inh | PLCg1 inh | ADAM17 inh
O=C(NCc1cccnc1)c1ccc2sc([C@H]3C[C@H](O)[C@@H](CO)O3)nc2c1 | -13 | -1 | 4 | 2 | 3
Cc1ccc(CSC(Nc2ccc(F)cc2)=C(C#N)C#N)cc1 | 21* | 0 | 2 | 5 | 6
CCOc1ccc(-n2c(SCC(=O)Nc3ccc(OCc4ccccc4)cc3)nnc2-c2ccc(Cl)cc2)cc1 | -6 | 0 | -2 | -2 | -4
CC(C)CNC(=O)c1coc(=O)c(Br)c1 | -492 | 27* | -102 | -92 | -126
O=c1[nH]nc(Sc2ccccc2)c(=S)[nH]1 | -9 | -1 | 3 | 0 | 0
COc1ccc(CCCNC(=O)C2(C)Cc3c(-c4ccc5c(c4)OCO5)ccnc3O2)cc1 (stereo not drawn) | -13 | 0 | -5 | -4 | -5
CN1CCN(C(=O)CN(CCc2ccccc2)S(C)(=O)=O)CC1 | -2 | 0 | 1 | 0 | -4
COc1ccccc1NC(=O)CSc1nc(O)cc(=O)n1-c1ccccc1OC | 21* | 0 | 1 | 2 | 3
O=C(CCCN1C(=O)/C(=C\c2ccccc2)SC1=S)Nc1ccc(O)cc1 | 24* | 0 | -3 | 2 | 5
COc1ccc(S(=O)(=O)/N=C2\C=C(Nc3ccc(O)cc3)C(=O)c3ccccc32)cc1 | 20 | 1 | 4 | 18* | 7
Cc1cc(NC(=O)c2cccs2)ccc1NC(=O)Cc1ccccc1 | 3 | 3 | 3 | -3 | 3
COc1ccc(-n2c(SCC(=O)NCCCSC)nnc2-c2ccncc2)cc1 | 4 | 0 | 2 | 5 | -1
Cc1cccnc1NC(=S)NC(=O)c1cncc(Br)c1 | -54 | 32* | -2 | -2 | -20
CCOC(=O)CN1CCCc2nc(C)c(C)cc21 | i | 29* | -349 | -268 | -189
O=C(O)CCN1C(=O)/C(=C/c2ccc(F)cc2F)SC1=S | -1 | · | -4 | -1 | -1
CCNC(=O)Nc1ccc2c(c1)C(=O)N(C)[C@H]1CC[C@@H](CC(=O)OC)O[C@H]1CO2 | 1 | 0 | 2 | 0 | -2
COCCn1c(C)cc(/C=C(\C#N)C(=O)OCC(=O)N(C)c2c(N)n(Cc3ccccc3)c(=O)[nH]c2=O)c1C | -2 | 2 | -13 | -11 | -3
CS(=O)(=O)NN1C(=O)c2ccccc2NC1c1cc2ccccc2nc1Cl (stereo not drawn) | -14 | 0 | -21 | -16 | -8
O=C(/C=C/c1ccccc1)OCC(=O)N1CCCC1 | 2 | 0 | -6 | 11* | -2
CC[C@]1(c2ccccc2)C(=O)N(C(=O)OC)N1C(=O)OC | 9 | 1 | 9 | 9 | 10*
CCN1CCN(Cc2ccc(NC(=O)c3cc(NC(=O)C(=O)c4c[nH]c5ccccc45)cc(OC)c3)cc2C(F)(F)F)CC1 | 22* | -3 | -20 | -13 | 9.0*
COC(=O)C1CN(Cc2ccc(C)cc2)CCS(=O)(=O)N1Cc1cn(Cc2ccccc2)nn1 (stereo not drawn) | 3 | 0 | 2 | 1 | -1
CCC(=O)c1ccc(OCC(O)CN(CCc2ccccc2)Cc2ccccc2)cc1 (stereo not drawn) | 18 | 0 | 0 | 2 | 9.3*
